# Where “and” joins values, the source holds several entries; their conditions need not be identical. Equal values may be shown once. In all, about 350,000 compounds went through this assay and about 2,100 (0.6%) were called active. Not shown: some 1% with an inconclusive outcome.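 Rule for the calls: active = activity change of -60% or lower, but not beyond a set lower limit; inconclusive = change between -60% and -40%, or beyond the set limit; inactive = change above -40%.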 This excerpt belongs to a sample that is enriched for actives. The source holds several records for some structures; these can differ, active in one and inactive in another.
# Molecular target: Relaxin receptor 1 (Homo sapiens) (UniProt Q9HBX9)
# Sequence (Q9HBX9 whole entry, looked up): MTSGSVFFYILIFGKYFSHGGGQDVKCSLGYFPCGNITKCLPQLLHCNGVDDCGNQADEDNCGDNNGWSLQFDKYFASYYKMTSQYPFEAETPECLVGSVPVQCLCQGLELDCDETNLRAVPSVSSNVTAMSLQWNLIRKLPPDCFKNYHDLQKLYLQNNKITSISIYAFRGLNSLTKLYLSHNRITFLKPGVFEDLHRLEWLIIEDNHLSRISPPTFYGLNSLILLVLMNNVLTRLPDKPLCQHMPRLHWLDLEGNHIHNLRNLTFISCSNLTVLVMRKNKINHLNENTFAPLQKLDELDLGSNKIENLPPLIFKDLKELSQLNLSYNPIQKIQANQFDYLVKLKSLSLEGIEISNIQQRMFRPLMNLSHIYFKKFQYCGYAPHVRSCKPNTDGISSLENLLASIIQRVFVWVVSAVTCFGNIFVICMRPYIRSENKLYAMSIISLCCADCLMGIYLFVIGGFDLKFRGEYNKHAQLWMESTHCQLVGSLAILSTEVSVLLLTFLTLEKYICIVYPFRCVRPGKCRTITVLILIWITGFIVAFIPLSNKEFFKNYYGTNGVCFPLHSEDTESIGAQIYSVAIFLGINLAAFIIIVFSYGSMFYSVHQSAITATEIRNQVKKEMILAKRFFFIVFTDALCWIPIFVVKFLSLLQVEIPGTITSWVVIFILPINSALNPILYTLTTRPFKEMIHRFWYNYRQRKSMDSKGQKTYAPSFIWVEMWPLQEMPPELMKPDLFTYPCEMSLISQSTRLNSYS
# Assay: qHTS Assay for Antagonists of the Relaxin Receptor RXFP1
# Details: HEK293-RXFP1, relaxin-stimulated cAMP HTRF, 30 min; at 57.5 µM; stronger effect = lower value
# % is set by controls: 0 for no effect and ±100 for the full control effect.
row,Compound,"activity change, negative = inhibition"
1,Cc1ccccc1OCc1ccc(-c2nc(C#N)c(N3CCCCC3)o2)o1,-8.24% (inactive)
2,O=C(Nc1ccc(Oc2ccccc2)cc1)C1CCN(S(=O)(=O)c2ccc(Cl)cc2)CC1,-26.7% (inactive)
3,CCOC(=O)N1CCc2c(sc3c2c(=O)n(Cc2ccccc2)c(=O)n3CC(=O)Nc2cccc(C)c2)C1,4.91% (inactive)
4,O=C(NCCCN1CCN(c2cccc(Cl)c2)CC1)c1nnc(Cc2ccc(F)cc2Cl)o1,-19.5% (inactive)
5,Cc1ccc(Cl)cc1N1CCN(C(=O)c2cccn3c(=O)c4cc(Cl)ccc4nc23)CC1,3.52% (inactive)
6,COc1ccc(N2CCN(C(=O)CCSCc3ccccc3F)CC2)cc1,-7.15% (inactive)
7,O=[N+]([O-])c1c(NCCO)cc(Sc2nc3ccccc3s2)c2nonc12,-71% (active)
8,Cc1nnc(N/N=C/c2ccccn2)[nH]c1=O,5.71% (inactive)
9,CN(C)C(=O)COC(=O)c1cccc(S(=O)(=O)N2CC3(C)CC2CC(C)(C)C3)c1 (stereo not drawn),8.67% (inactive)
10,O=C(Nc1ccncc1)c1ccccc1[N+](=O)[O-],11.1% (inactive)
11,CC(C)(C)c1ccc(S(=O)(=O)Nc2ccc(O)c(Sc3nc4ccccc4s3)c2)cc1,-31% (inactive)
12,COc1ccc(C2Sc3ccccc3NC3=C2C(=O)c2ccccc23)c(OC)c1OC (stereo not drawn),3.16% (inactive)
13,COc1cc(/C=C/C(N)=O)cc(OC)c1OC,-9.25% (inactive)
14,O=C(OC12CC3CC(CC(C3)C1)C2)c1ccc(NCc2cc(O)ccc2O)cc1,-37.9% (inactive)
15,O=C(/C=C/c1cc2c(cc1Br)OCO2)NCc1ccc(Cl)cc1,0.543% (inactive)
16,Cc1cccc(NC(=O)Nc2ccc3c(c2)OCO3)n1,6.53% (inactive)
17,Cc1ccc(O)c(NC(=O)c2cc(-c3ccc(F)cc3)no2)c1,-3.02% (inactive)
18,O=C(Nc1ccccc1)c1nnsc1S(=O)(=O)c1ccc(Cl)cc1,-68.7% (active)
19,CCN(CC)CCCNC(=O)c1ccc2c(=O)n(Cc3ccc4c(c3)OCO4)c(=S)[nH]c2c1,-14.7% (inactive)
20,O=C(OCc1ccccc1)c1ccc(O)cc1,3.77% (inactive)
21,CC(NCc1ccccc1OC1CCCC1)c1ccccc1 (stereo not drawn),-60.9% (active)
22,COCCn1c(=S)[nH]c2cc(C(=O)NCCc3ccc(OC)c(OC)c3)ccc2c1=O,2.84% (inactive)
23,Cc1cccc(CS(=O)(=O)c2ncc(Cl)c(C(=O)Nc3ccc(F)cc3)n2)c1,-95.9% (active)
24,CN(C)c1cccc(C(=O)Nc2nc3ccc(S(=O)(=O)NC(C)(C)C)cc3s2)c1,1.26% (inactive)
25,CCN1CCC(O)(/C=C/c2ccc(C)cc2)C(C(=O)/C=C/c2ccc(C)cc2)C1 (stereo not drawn),-75.3% (active)
26,CC(C)c1ccc(NC(=O)c2ccc3c(O)c(S(=O)(=O)c4ccccc4)c(=O)[nH]c3c2)cc1,-14% (inactive)

row,Compound,"activity change, negative = inhibition"
1,CCN1CCN(c2ncnc3c2cnn3-c2ccc(C)c(C)c2)CC1,-9.99% (inactive)
2,Cc1[nH]c2ccccc2c1C(=O)COC(=O)c1c(-c2ccccc2)noc1C,-27.9% (inactive)
3,COc1ccccc1N1CCN(S(=O)(=O)CCNC(=O)COc2ccc(F)cc2)CC1,8.32% (inactive)
4,COc1ccc(-c2nc(CCNC(=O)c3ccc(Br)o3)cs2)cc1,-32.7% (inactive) and -89.7% (active)
5,O=C1Cc2cc(S(=O)(=O)Nc3ccc(OC(F)(F)F)cc3)cc3c2N1CCC3,-19.8% (inactive)
6,CCc1ccccc1NC(=O)c1sc2nc3c(cc2c1N)CN(Cc1ccccc1)CC3,-0.166% (inactive)
7,COc1ccccc1C(=O)Nc1c(C(=O)N(C)Cc2ccccc2)sc2nc(C)c(Cl)c(C)c12,-8.81% (inactive)
8,CCN1CCC2(CC1)N=C(c1ccc(F)cc1)C(=S)N2C(=O)c1ccc(C)cc1,8.98% (inactive)
9,Cc1cc(C)cc(NC(=O)CSc2nc3nccnc3c(=O)n2CCc2c[nH]c3ccccc23)c1,4.86% (inactive)
10,CCOc1ccccc1C(=O)Nc1ccc(S(=O)(=O)N2CCCCC2c2cccnc2)cc1 (stereo not drawn),-12.4% (inactive)
11,CCc1ccc(NC(=O)C2CCCN2S(=O)(=O)c2ccc3nc(-c4ccccc4)[nH]c3c2)cc1 (stereo not drawn),-3.72% (inactive)
12,Oc1ccc(/C=N/Nc2ccc(C(F)(F)F)cn2)cc1O,-72.1% (active)
13,c1ccc(CN=C2Nc3ccccc3CS2)nc1,-70.7% (active)
14,Cc1ccc(-c2nc(S(=O)(=O)c3ccc(C)cc3)c(N3CCCCCC3)o2)cc1,2.42% (inactive)
15,Cc1c(NC(=O)Cc2ccccc2)cccc1-c1nc2cccnc2s1,5.77% (inactive)
16,Oc1c(Cl)cc(Cl)c(Cl)c1Cc1c(O)c(Cl)cc(Cl)c1Cl,-62.6% (active)
17,Cc1cccc(N2CCN(C(=O)C3CCN(S(=O)(=O)c4cnc[nH]4)CC3)CC2)c1C,-5.38% (inactive)
18,O=C(C1CCC(Cn2c(=O)c3sccc3n(Cc3ccccc3F)c2=O)CC1)N1CCCCC1 (stereo not drawn),-8.5% (inactive)
19,O=C(COC(=O)c1ccc(Oc2ccccc2)cc1)Nc1nnc(-c2ccccc2)o1,-76.2% (active)
20,COc1ccc(NC(=O)NC(C)c2c(-n3cccc3)sc(C)c2C)cc1OC (stereo not drawn),-9.76% (inactive)
21,COc1ccccc1C(=O)NCC(=O)OCC(=O)Nc1nnc(-c2ccccc2)o1,-0.478% (inactive)
22,CC(C)S(=O)(=O)c1oc(-c2ccc(F)cc2)nc1S(=O)(=O)c1ccc(F)cc1,-89.7% (active)
23,Cc1ccc(NC(=O)CCCn2c(=O)c3cccn3c3ccccc32)cc1Cl,-24.4% (inactive)
24,CCc1ccc(N2C(=O)CN(S(=O)(=O)CC)CC2(C)C(=O)NC2CCCCC2)cc1 (stereo not drawn),4.08% (inactive)
25,CCc1nc(-c2cc(S(=O)(=O)N3CCN(c4ccc(OC)cc4)CC3)ccc2OC)no1,0.921% (inactive)
26,CCc1cccc(NC(=O)CN(C)S(=O)(=O)c2ccc3[nH]c4c(c3c2)CCCC4)c1,-7.15% (inactive)

row,Compound,"activity change, negative = inhibition"
1,COC(=O)[C@@H]1CC2=CC(=O)CC[C@]2(C)[C@@]23O[C@@H]2C[C@@]2(C)[C@@H](CC[C@@]24CCC(=O)O4)[C@H]13,12.2% (inactive)
2,Cc1ccn2c(-c3csc(Nc4ccc(C(=O)O)cc4)n3)c(C)nc2c1,6.41% (inactive)
3,CC(=O)Nc1cccc(-c2csc(Nc3cccc(C)n3)n2)c1,-62.8% (active)
4,Cc1ccc(CCNC(=O)c2nnc(Cc3cccc(F)c3)o2)cc1,-3.15% (inactive)
5,Cc1nnc(Nc2ccccc2F)s1,3.61% (inactive)
6,O=C(Nc1ccccc1Cl)N1CCC(CN2CCCC2)CC1,2.65% (inactive)
7,O=C(CSc1nnc(-c2ccncc2)o1)Nc1cccc(Cl)c1,-1.48% (inactive)
8,CCC(=O)N1CCc2cc(Br)cc(S(=O)(=O)CCC(=O)NCCc3ccc(OC)c(OC)c3)c21,-17.8% (inactive)
9,Cc1ccc(CN(C(=O)COc2ccc(Cl)cc2C)C2CCS(=O)(=O)C2)o1 (stereo not drawn),-6.16% (inactive)
10,Cn1cccc1/C=C1\SC(=S)N(NC(=O)c2ccc(Cl)cc2)C1=O,-8.62% (inactive)
11,Cc1ccc(-n2ncc3c2CCCC3NC(=O)c2cnccn2)cc1C (stereo not drawn),-3.03% (inactive)
12,CC1(C(=O)N/N=C/c2cc3c(cc2Br)OCO3)CC1(Br)Br (stereo not drawn),-82.7% (active)
13,O=C(CCl)Nc1ccc(Sc2ccc(NC(=O)CCl)cc2)cc1,-96.8% (active)
14,COC(=O)c1ccc(NCc2cc(O)ccc2O)cc1,-28.1% (inactive)
15,Cc1ccc(CN2CCC(CNC(=O)c3cnn(-c4ccccc4Cl)c3C3CCN(C(=O)OC(C)(C)C)CC3)CC2)cc1,-35.3% (inactive)
16,CC(C)c1ccc(C2CC(=O)N3CN(C4CCCCC4)CSC3=C2C#N)cc1 (stereo not drawn),-4.73% (inactive)
17,COc1ccc(CCNC(=O)c2c3c(nc4ccccc24)C(=O)N(C2CCCCC2)C3)cc1OC,-34% (inactive)
18,Cc1ccc(-c2nc3ccccn3c2Nc2c(C)cccc2C)o1,-10.4% (inactive)
19,CCCS(=O)(=O)c1c(Nc2ccccc2C)sc(C(=O)c2ccccc2)c1N,-38.6% (inactive)
20,CCOc1ccc(-c2nc(N)ncc2-c2ccccc2OC)c(O)c1,-16% (inactive)
21,Cc1nnc(C(=O)NC(C)(C)c2nc(C(=O)NCc3ccc(F)cc3)c(O)c(=O)n2C)o1,-18.2% (inactive)
22,CCOCC(=O)NCc1ccc2c(c1)cc(C)n2C,-74.1% (active)
23,Cc1cccc(NC(=O)Cn2cc(S(=O)(=O)Cc3ccccc3Cl)c3ccccc32)c1,-19.7% (inactive)
24,N/C(=N\OC(=O)c1ccc([N+](=O)[O-])cc1)c1ccccn1,8.07% (inactive)
25,CCN(CCCNC(=O)CSc1cc(=O)n(C)c2cc(Cl)ccc12)c1cccc(C)c1,14% (inactive)
26,Cc1ccc(-c2nc3cccc(C)n3c2Nc2ccc3c(c2)OCCO3)cc1,3.27% (inactive)

row,Compound,"activity change, negative = inhibition"
1,Cc1ccc(-c2cc(C(=O)Oc3ccccc3Cl)no2)cc1C,-12.2% (inactive)
2,COC(=O)c1cc(Cl)c(NC(C)=O)cc1OC,-14.6% (inactive)
3,CC(=O)Nc1cccc(C(=O)OCC(=O)Nc2nnc(-c3ccccc3)o2)c1,-4.64% (inactive)
4,CCc1nnc(NC(=O)c2ccco2)s1,0.195% (inactive)
5,C[C@@H]1CCC[C@H](C)N1CCCC(O)(c1ccccc1)c1ccccn1 (stereo partly drawn),5.21% (inactive)
6,COc1ccc(OC)c(CNC(=O)c2c3c(nc4ccccc24)C(=O)N(C2CCCCC2)C3)c1,-60.9% (active)
7,CN[C@@H]1[C@@H](O)[C@@H](O[C@@H]2[C@H](O)[C@H](O[C@H]3OC(CN)=CC[C@H]3N)[C@@H](N)C[C@H]2N)OCC1(C)O (stereo partly drawn),-9.15% (inactive)
8,CCOc1ccc(N2CC(c3nc4ccccc4n3CCOc3ccc(OC)cc3)CC2=O)cc1 (stereo not drawn),-13% (inactive)
9,Cc1c(Cl)cccc1-c1ccc(CNCCCSc2nnnn2C)o1,-6.68% (inactive)
10,O=C(CSc1oc(-c2ccc(F)cc2)nc1S(=O)(=O)c1ccc(Br)cc1)NC1CCCCC1,-5.96% (inactive)
11,COC(=O)C(NC(C)=O)(Nc1nc2c(s1)CCCC2)C(F)(F)F (stereo not drawn),-2.87% (inactive)
12,COc1ccc(OC)c(C(=O)NC2CCCc3c2cnn3-c2cc(C)cc(C)c2)c1 (stereo not drawn),2.28% (inactive)
13,COc1ccc(N2CCN(C(=O)CSCc3nc(-c4ccccc4Cl)oc3C)CC2)cc1,-64.6% (active)
14,CCOC(=O)c1c(NC(=O)CSc2nccc(=O)[nH]2)sc(C)c1C,-91.3% (active)
15,CCC(CC)NC(=O)/C=C/c1cccc([N+](=O)[O-])c1,5.58% (inactive)
16,Cc1nc(SCC(=O)Nc2ccc(C(=O)O)cc2)n[nH]1,-9% (inactive)
17,CCC(Sc1nc2n[nH]c(C)c2c(=N)n1-c1ccccc1Cl)C(=O)N(CC)CC (stereo not drawn),-33.6% (inactive)
18,Cc1ccccc1NC(=S)NC(=O)Cc1ccc(Cl)cc1,-24.7% (inactive)
19,CCCCNC(=O)c1cc(-c2ccc(Cl)c(Cl)c2)on1,-6.36% (inactive)
20,Cc1cc(NC(=O)c2cccc(Cl)c2)ccc1-c1cc2ccccc2oc1=O,-4.13% (inactive)
21,Cc1ccc(Cn2c(=O)n(Cc3nc(-c4ccccc4)no3)c(=O)c3cc4c(cc32)OCO4)cc1,15.5% (inactive)
22,O=C(CCOc1ccccc1)N(Cc1cccnc1)c1nc2ccc(Cl)cc2s1,0.968% (inactive)
23,CCN(C(=O)CSc1nnc(C)n2c1cc1occc12)c1ccccc1,-12.2% (inactive)
24,CCCCNC(=O)c1ccc(-n2c(=S)[nH]c3ccccc3c2=O)cc1,-80.7% (active)
25,Cc1ccc(Cl)cc1N1CCN(C(=O)c2cnc3c(-c4ccc(F)cc4)c(C)nn3c2C)CC1,-19.1% (inactive)

# Source: PubChem BioAssay AID1259400 (National Center for Advancing Translational Sciences (NCATS), 2018)
